The supplement of paper PMC12282887
± gives the standard deviation of the averaged measurements.

What was measured:
Test in all cases: promoter activity interaction Z-score (Lux/OD deviation from empty-vector control); higher = stronger promoter induction by the compound
[1] = system: E. coli BW25113 acrABp lux reporter
In short: (§1)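 Reporter strains of E. coli BW25113 grew at 37°C in 40 µl LB Lennox in 384-well plates. Readings of OD600 and luminescence were taken every 30 min over 12 h, integrated over 0–8 h (wild type) or 1–9 h (deletion strains), and wells below 10% of the median growth value were excluded. Scores are Z-transformed residuals of growth-normalised luminescence from a fit against a control.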

[2] = system: E. coli BW25113 marRABp lux reporter
In short: as §1

[3] = system: E. coli BW25113 micFp lux reporter
In short: as §1

[4] = system: E. coli BW25113 ompFp lux reporter
In short: as §1

[5] = system: E. coli BW25113 robp lux reporter
In short: as §1

[6] = system: E. coli BW25113 soxSp lux reporter
In short: as §1

[7] = system: E. coli BW25113 tolCp lux reporter
In short: as §1

[8] = 0.25 µg/ml, genetic background: wild type
[9] = 0.25 µg/ml, genetic background: ΔmarA
[10] = 0.25 µg/ml, genetic background: Δrob
[11] = 0.25 µg/ml, genetic background: ΔsoxS
[12] = 0.5 µg/ml, genetic background: wild type
[13] = 0.5 µg/ml, genetic background: ΔmarA
[14] = 0.5 µg/ml, genetic background: Δrob
[15] = 0.5 µg/ml, genetic background: ΔsoxS
[16] = 1 µg/ml, genetic background: wild type
[17] = 1 µg/ml, genetic background: ΔmarA
[18] = 1 µg/ml, genetic background: Δrob
[19] = 1 µg/ml, genetic background: ΔsoxS
[20] = 2 µg/ml, genetic background: wild type
[21] = 2 µg/ml, genetic background: ΔmarA
[22] = 2 µg/ml, genetic background: Δrob
[23] = 2 µg/ml, genetic background: ΔsoxS

In the case of `C/C(=C\C(=O)OCCCCCCCCC(=O)O)C[C@@H]1OC[C@H](C[C@@H]2O[C@H]2[C@@H](C)[C@H](C)O)[C@@H](O)[C@H]1O` [Pseudomonic acid], the “promoter activity interaction Z-score” value [1, 8] is reported as -0.112 ± 0.0017, the “promoter activity interaction Z-score” value [1, 9] is reported as 0.206 ± 0.33 and the “promoter activity interaction Z-score” value [1, 10] is reported as 0.0305 ± 0.27. The “promoter activity interaction Z-score” value [1, 11] was -0.332 ± 0.5, the “promoter activity interaction Z-score” value [1, 12] was -0.272 ± 0.0069 and the “promoter activity interaction Z-score” value [1, 13] was 0.456 ± 0.14. For the same compound, the “promoter activity interaction Z-score” value [1, 14] was -0.0699 ± 0.0047, the “promoter activity interaction Z-score” value [1, 15] was -0.0985 ± 0.042 and the “promoter activity interaction Z-score” value [1, 16] was -0.204 ± 0.26. The “promoter activity interaction Z-score” value [1, 17] was 0.378 ± 0.38, the “promoter activity interaction Z-score” value [1, 18] was -0.109 ± 0.35 and the “promoter activity interaction Z-score” value [1, 19] was 0.483 ± 0.38. The “promoter activity interaction Z-score” value [1, 20] was -0.0697 ± 0.066, the “promoter activity interaction Z-score” value [1, 21] was -0.0876 ± 0.43 and the “promoter activity interaction Z-score” value [1, 22] was 0.431 ± 0.61. The “promoter activity interaction Z-score” value [1, 23] was -0.262 ± 0.13, the “promoter activity interaction Z-score” value [2, 8] was 0.11 ± 0.42 and the “promoter activity interaction Z-score” value [2, 9] was -0.235 ± 0.012. The “promoter activity interaction Z-score” value [2, 10] was -0.0762 ± 0.015, the “promoter activity interaction Z-score” value [2, 11] was 0.0844 ± 0.02 and the “promoter activity interaction Z-score” value [2, 12] was -0.132 ± 0.23. The “promoter activity interaction Z-score” value [2, 13] was 0.0957 ± 0.22, the “promoter activity interaction Z-score” value [2, 14] was -0.00927 ± 0.019 and the “promoter activity interaction Z-score” value [2, 15] was -0.0242 ± 0.093. For the same compound, the “promoter activity interaction Z-score” value [2, 16] was -0.169 ± 0.093, the “promoter activity interaction Z-score” value [2, 17] was -0.155 ± 0.7 and the “promoter activity interaction Z-score” value [2, 18] was -0.106 ± 0.21. The “promoter activity interaction Z-score” value [2, 19] was -0.0673 ± 0.12, the “promoter activity interaction Z-score” value [2, 20] was 0.422 ± 0.28 and the “promoter activity interaction Z-score” value [2, 21] was 0.511 ± 0.47. The “promoter activity interaction Z-score” value [2, 22] was 0.235 ± 0.31, the “promoter activity interaction Z-score” value [2, 23] was 0.341 ± 0.086 and the “promoter activity interaction Z-score” value [3, 8] was -0.00251 ± 0.014. For the same compound, the “promoter activity interaction Z-score” value [3, 9] was -0.0765 ± 0.049, the “promoter activity interaction Z-score” value [3, 10] was 0.0594 ± 0.055 and the “promoter activity interaction Z-score” value [3, 11] was -0.253 ± 0.16. The “promoter activity interaction Z-score” value [3, 12] was -0.108 ± 0.12, the “promoter activity interaction Z-score” value [3, 13] was 0.0535 ± 0.005 and the “promoter activity interaction Z-score” value [3, 14] was -0.0538 ± 0.014. The “promoter activity interaction Z-score” value [3, 15] was 0.11 ± 0.00091, the “promoter activity interaction Z-score” value [3, 16] was -0.064 ± 0.06 and the “promoter activity interaction Z-score” value [3, 17] was -0.0233 ± 0.076. For the same compound, the “promoter activity interaction Z-score” value [3, 18] was -0.144 ± 0.018, the “promoter activity interaction Z-score” value [3, 19] was 0.271 ± 0.095 and the “promoter activity interaction Z-score” value [3, 20] was -0.0515 ± 0.13. The “promoter activity interaction Z-score” value [3, 21] was -0.351 ± 0.054, the “promoter activity interaction Z-score” value [3, 22] was -0.275 ± 0.0059 and the “promoter activity interaction Z-score” value [3, 23] was -0.431 ± 0.085. For the same compound, the “promoter activity interaction Z-score” value [4, 8] was 0.431 ± 0.041, the “promoter activity interaction Z-score” value [4, 9] was 0.122 ± 0.59 and the “promoter activity interaction Z-score” value [4, 10] was 0.647 ± 0.08. The “promoter activity interaction Z-score” value [4, 11] was 0.0332 ± 0.47, the “promoter activity interaction Z-score” value [4, 12] was 0.435 ± 0.061 and the “promoter activity interaction Z-score” value [4, 13] was 0.376 ± 0.74. For the same compound, the “promoter activity interaction Z-score” value [4, 14] was 0.561 ± 0.78, the “promoter activity interaction Z-score” value [4, 15] was 0.388 ± 0.58 and the “promoter activity interaction Z-score” value [4, 16] was 0.248 ± 0.034. The “promoter activity interaction Z-score” value [4, 17] was 0.569 ± 0.62, the “promoter activity interaction Z-score” value [4, 18] was -0.0747 ± 0.3 and the “promoter activity interaction Z-score” value [4, 19] was 0.938 ± 0.33. The “promoter activity interaction Z-score” value [4, 20] was 1.46 ± 0.058, the “promoter activity interaction Z-score” value [4, 21] was 1.34 ± 1.3 and the “promoter activity interaction Z-score” value [4, 22] was 1.51 ± 0.36. For the same compound, the “promoter activity interaction Z-score” value [4, 23] was 1.34 ± 0.34, the “promoter activity interaction Z-score” value [5, 8] was 0.653 ± 0.041 and the “promoter activity interaction Z-score” value [5, 9] was 0.421 ± 0.4. The “promoter activity interaction Z-score” value [5, 10] was 0.357 ± 0.37, the “promoter activity interaction Z-score” value [5, 11] was 0.316 ± 0.48 and the “promoter activity interaction Z-score” value [5, 12] was 0.392 ± 0.59. The “promoter activity interaction Z-score” value [5, 13] was 0.85 ± 0.05, the “promoter activity interaction Z-score” value [5, 14] was 0.39 ± 0.34 and the “promoter activity interaction Z-score” value [5, 15] was 0.257 ± 0.2. For the same compound, the “promoter activity interaction Z-score” value [5, 16] was 0.263 ± 0.2, the “promoter activity interaction Z-score” value [5, 17] was 0.154 ± 0.026 and the “promoter activity interaction Z-score” value [5, 18] was 0.375 ± 0.08. The “promoter activity interaction Z-score” value [5, 19] was 0.843 ± 0.45, the “promoter activity interaction Z-score” value [5, 20] was -0.842 ± 0.42 and the “promoter activity interaction Z-score” value [5, 21] was -1.15 ± 0.4. For the same compound, the “promoter activity interaction Z-score” value [5, 22] was -1.28 ± 0.23, the “promoter activity interaction Z-score” value [5, 23] was -1.41 ± 0.72 and the “promoter activity interaction Z-score” value [6, 8] was -0.0625 ± 0.032. The “promoter activity interaction Z-score” value [6, 9] was -0.0981 ± 0.09, the “promoter activity interaction Z-score” value [6, 10] was 0.0456 ± 0.03 and the “promoter activity interaction Z-score” value [6, 11] was -0.226 ± 0.46. For the same compound, the “promoter activity interaction Z-score” value [6, 12] was -0.257 ± 0.034, the “promoter activity interaction Z-score” value [6, 13] was -0.0627 ± 0.0052 and the “promoter activity interaction Z-score” value [6, 14] was -0.182 ± 0.0097. For the same compound, the “promoter activity interaction Z-score” value [6, 15] was -0.102 ± 0.24, the “promoter activity interaction Z-score” value [6, 16] was -0.14 ± 0.14 and the “promoter activity interaction Z-score” value [6, 17] was -0.143 ± 0.15. For the same compound, the “promoter activity interaction Z-score” value [6, 18] was -0.259 ± 0.033, the “promoter activity interaction Z-score” value [6, 19] was 0.137 ± 0.11 and the “promoter activity interaction Z-score” value [6, 20] was 0.249 ± 0.064. For the same compound, the “promoter activity interaction Z-score” value [6, 21] was 0.277 ± 0.25, the “promoter activity interaction Z-score” value [6, 22] was 0.0902 ± 0.012 and the “promoter activity interaction Z-score” value [6, 23] was 0.748 ± 0.0089. For the same compound, the “promoter activity interaction Z-score” value [7, 8] was -0.891 ± 0.62, the “promoter activity interaction Z-score” value [7, 9] was -0.0344 ± 0.2 and the “promoter activity interaction Z-score” value [7, 10] was -0.281 ± 0.4. The “promoter activity interaction Z-score” value [7, 11] was -1.37 ± 0.18, the “promoter activity interaction Z-score” value [7, 12] was -0.126 ± 0.82 and the “promoter activity interaction Z-score” value [7, 13] was 0.395 ± 0.35. For the same compound, the “promoter activity interaction Z-score” value [7, 14] was -0.919 ± 0.45, the “promoter activity interaction Z-score” value [7, 15] was -0.306 ± 0.13 and the “promoter activity interaction Z-score” value [7, 16] was -0.0576 ± 0.9. For the same compound, the “promoter activity interaction Z-score” value [7, 17] was 0.349 ± 1.1, the “promoter activity interaction Z-score” value [7, 18] was -0.441 ± 0.81 and the “promoter activity interaction Z-score” value [7, 19] was 0.0561 ± 0.82. The “promoter activity interaction Z-score” value [7, 20] was 0.277 ± 0.14, the “promoter activity interaction Z-score” value [7, 21] was -0.606 ± 0.55 and the “promoter activity interaction Z-score” value [7, 22] was 0.432 ± 0.075. For the same compound, the “promoter activity interaction Z-score” value [7, 23] was -1.08 ± 0.07.
